# Shown are actives, neighbours in structure and some others; about 21% of the full set was active somewhere.
# TDP1 cell noCPT – qHTS for Inhibitors of human tyrosyl-DNA phosphodiesterase 1 (TDP1): qHTS in cells in absence of CPT; DT40 Tdp1-/- hTDP1 cells, no CPT, ATP luminescence, 48 h; Potency, µM (doses to about 46.2 µM), for inactives: at the top dose activity change, negative = growth inhibition, usual class: inhibitors; actives 15% (n = 420,000); AID 686978, 2013; note: potency is the fitted concentration of half-maximal effect; % is set by controls: 0 for no effect and ±100 for the full control effect; nearly all actives have a fitted effect of over 55% in size
#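 Stably hTDP1-transfected Tdp1-null chicken DT40 cells were treated with library compounds minus camptothecin and grown for at least 48 hr at 37 °C, after which cellular ATP was quantified by luminescence.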
# ClpP mod – qHTS Assay for Activators of ClpP; ATP-dependent Clp protease proteolytic subunit (Bacillus subtilis (strain 168)), P80244; purified B. subtilis ClpP, FRET peptide cleavage, 20 min; Potency, µM (highest dose often 57.5 µM), inactives show at the top dose activity change, negative = active; actives 1.9% (n = 340,000); AID 651965, 2013; active = well fitted falling curve with a large enough effect; inconclusive = small, poorly fitted or top-dose-only effect; inactive = no such curve, though single readings can be large or run the other way; note: potency is the fitted concentration of half-maximal effect; the source files actives as falling curves though it sought activators and does not explain the sign; nearly all actives have a fitted effect of over 65% in size
# Target sequence (P80244 whole entry, looked up): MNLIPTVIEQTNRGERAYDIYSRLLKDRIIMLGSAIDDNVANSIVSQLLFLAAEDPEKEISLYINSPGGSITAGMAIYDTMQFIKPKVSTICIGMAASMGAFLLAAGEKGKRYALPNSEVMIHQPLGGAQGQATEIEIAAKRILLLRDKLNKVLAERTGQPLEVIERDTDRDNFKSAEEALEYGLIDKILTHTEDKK
#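 Purified B. subtilis ClpP, 10 microg/mL final in Tris/HCl pH8 with KCl, BSA, glycerol and Tween-20, cleaved an Abz/nitrotyrosine-quenched decapeptide. Fluorescence (ex 320, em 430) was read at 0 and 20 min at room temperature. Delta was normalized to 5.8 microM ADEP and DMSO/no-enzyme controls.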
# D3 ag – activates the human D3 dopamine receptor; P35462; D3R DiscoveRx beta-arrestin cells, luminescence, 90 min; max activation, %; actives 0.58% (n = 410,000); AID 652048; in the data active = max activation above about 30%; note: 0% is about no effect
# Target sequence (P35462 whole entry, looked up): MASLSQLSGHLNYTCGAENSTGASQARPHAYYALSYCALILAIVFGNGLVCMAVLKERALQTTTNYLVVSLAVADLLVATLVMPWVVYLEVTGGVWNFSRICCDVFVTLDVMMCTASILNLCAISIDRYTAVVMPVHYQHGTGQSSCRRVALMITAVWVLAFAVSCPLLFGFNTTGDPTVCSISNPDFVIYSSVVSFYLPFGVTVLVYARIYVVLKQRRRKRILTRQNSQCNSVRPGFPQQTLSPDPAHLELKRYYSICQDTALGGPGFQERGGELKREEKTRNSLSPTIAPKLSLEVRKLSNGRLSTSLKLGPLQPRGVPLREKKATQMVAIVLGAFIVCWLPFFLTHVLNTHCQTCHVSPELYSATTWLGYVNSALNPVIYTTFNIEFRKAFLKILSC
#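 Cells at 1500/well, incubated overnight, then treated with pinned compounds (dopamine as control) for 90 min at 37 degrees C. DiscoveRx reagent added for 30 - 60 minutes at room temperature; luminescence read.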
# IL-1B inflam inh – inhibitors of inflammasome signaling (IL-1 beta secretion). AID 743279. activity change, % at 57.5 µM. THP-1 LPS/ATP IL-1B secretion, AlphaLISA, 16 h; hits give low values. actives 4.7% (n = 360,000); in the data active = activity change below about -50%; inconclusive = mostly about -30% to -49%; note: % is set by controls: 0 for no effect and ±100 for the full control effect
#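 THP-1 cells pretreated 1 hr with compounds (up to 57.5 uM final), then stimulated with LPS (250 ng/mL final) plus ATP (1.25 mM final); secreted IL-1B measured by AlphaLISA after 16 hr, decreased signal indicating inhibition.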
# D3 antag – antagonists of human D3 dopamine receptor. D3R cells, DiscoveRx beta-arrestin luminescence, antagonist mode; hits give low values. max response, negative = inhibition, %. actives 2.5% (n = 360,000); in the data active = max response below about -50%; inconclusive = no clear call, values can overlap the other calls; note: % is set by controls: 0 for no effect and ±100 for the full control effect
#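 Cells plated overnight at 1500 cells/well, then exposed to library compounds with dopamine controls for 90 minutes at 37 degrees C. DiscoveRx reagent added for 30–60 minutes at room temperature; luminescence read, quantitative HTS format.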
# DT40 TDP1 CPT – DT40-hTDP1 cell growth loss with CPT | Potency, µM (top dose mostly 46.2 µM), without a hit: top-dose activity change, negative = growth inhibition, actives largely listed as inhibitors | actives 12% (n = 420,000) | AID 686979 | chicken DT40 Tdp1-/-;hTDP1 cells + 20 nM CPT, ATP luminescence, 48 h; note: potency is the fitted concentration of half-maximal effect; % is set by controls: 0 for no effect and ±100 for the full control effect; nearly all actives have a fitted effect of over 55% in size
#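 Chicken DT40 Tdp1-/- cells complemented with human TDP1, 400 cells/well, exposed to compounds plus 20 nM camptothecin for at least 48 h at 37 C; viability read as ATP content by CellTiter-Glo luminescence.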
# Starred values were filed as active, the others as inactive; ? = inconclusive; nt = no result given. Unless noted, calls come from the whole dose curve; as a rule, active = well fitted inhibition curve with a large enough effect; inconclusive = small, poorly fitted or top-dose-only effect; inactive = flat fitted curve, though single readings scatter.
SMILES,TDP1 cell noCPT,ClpP mod,D3 ag,IL-1B inflam inh,D3 antag,DT40 TDP1 CPT
O=C(COc1ccccc1)NCc1ccc2c(c1)CCN2C(=O)c1ccccc1,6.51µM*,0.6%,7.2,nt,nt,11.6µM*
COc1ccc(NC(=O)c2cccc(N3C(=O)C4C5CCC(C5)C4C3=O)c2)cc1 (stereo not drawn),?,-2.7%,0.3,11.8,10.9,?
Nc1nc2c(c(=O)[nH]1)C(c1ccccc1)C1=C(N2)c2ccccc2C1=O (stereo not drawn),-18.3%,-1.3%,-8.3,13.9,-5.5,-21.2%
CCc1nnc(NC(=O)CCS(=O)(=O)Cc2ccccc2)s1,?,nt,2.4,-5.6,9.7,14.6µM*
COc1ccc(C(=O)N2CCC(C(=O)NCc3ccccn3)CC2)cc1,-0.7%,-0.2%,3.6,0.4,10.2,8.9%
O=C(NCC1Cc2cccc(-c3cnccn3)c2O1)c1ccc(F)c(Cl)c1 (stereo not drawn),-11.8%,nt,nt,nt,nt,-0.1%
COC(=O)C(C)Sc1ncnc2c1c(-c1ccccc1)cn2-c1ccc(OC)cc1 (stereo not drawn),-3.2%,?,6.1,40.3,10.2,?
Cc1ccc(NCSc2ccc(Cl)cc2)cc1,?,nt,-15.6,?,9.3,?
CCc1nnc(NC(=O)CCS(=O)(=O)c2ccccc2)s1,?,nt,-3.9,4.5,0.0,25.9µM*
O=C(O)c1ccc(Cl)c(S(=O)(=O)Nc2ccccc2N2CCOCC2)c1,0.1%,nt,2.3,6.5,-4.1,1.8%
CSc1nc2ccccc2n1CC(=O)Nc1cc(C(F)(F)F)ccc1N1CCOCC1,16.4µM*,9.4%,-11.2,-0.3,?,20.6µM*
O=C(Nc1ccc2c(c1)OCO2)c1ccc2sc([C@H]3C[C@H](O)[C@@H](CO)O3)nc2c1,-25.1%,0.2%,5.5,22.2,6.6,-4.6%
Oc1ccc2sc(-c3ccccc3O)c(-c3ccc(OCCN4CCCCC4)cc3)c2c1,?,-6.5%,-8.7,104.4,-18.9,20.6µM*
O=S(=O)(c1ccccc1)c1cnn2c(C(F)(F)F)cc(-c3ccccc3)nc12,-15.5%,?,2.9,14.5,21.7,?
C[C@@H]1NS(=O)(=O)[C@H]2C[C@@H]3C=C[C@]2(O3)[C@H]1OC(=O)c1ccc(C(C)(C)C)cc1,16.4µM*,-3.4%,-8.9,0.0,3.0,23.1µM*
CC(=O)CC1c2cc(F)ccc2C=C(c2ccsc2)N1c1ccc(C#CC2(O)CCCCC2)cc1 (stereo not drawn),23.1µM*,5.2%,2.6,-5.7,-14.2,?
Cc1cc(C)c(S(=O)(=O)Nc2ccccc2C(=O)N2CCOCC2)c(C)c1,-7.9%,0.4%,-0.5,-7.8,-1.9,-6.7%
C/C=C/c1ccc(OCC(O)CN(C)Cc2ccc(SC)cc2)c(OC)c1 (stereo not drawn),23.1µM*,-0.9%,-17.2,?,-21.9,?
CC(C)c1ccc(NC(=O)c2cc3c(=O)[nH]c4ccccc4c3n2C)cc1,14.6µM*,-5.7%,-2.4,nt,nt,6.51µM*
Cc1ccccc1OCCc1c(C)[nH]c(=S)[nH]c1=O,0.82µM*,nt,-2.0,57.0,0.0,1.46µM*
COc1cc(NC(C)CCc2ccccc2)cc(OC)c1OC (stereo not drawn),10.3µM*,-0.7%,0.9,-7.5,3.9,13µM*
O=S(=O)(c1ccc(NC(=S)N2CCN(c3ccc(O)cc3)CC2)cc1)N1CCOCC1,11.6µM*,nt,3.4,4.8,-3.1,?
COc1ccc(NC(=O)COc2ccc(/C=C/c3cc[n+](C)cc3)cc2OC)cc1,23.1µM*,nt,7.3,-53.6*,7.7,?
O=C(Cn1ccc(=O)[nH]c1=O)c1ccc([N+](=O)[O-])o1,2.06µM*,-0.3%,-0.5,?,19.2,5.17µM*
Cc1cccc(NC(=O)c2nc(S(C)(=O)=O)ncc2Cl)c1,0.92µM*,-3.5%,-25.8,nt,nt,0.651µM*
SMILES,TDP1 cell noCPT,ClpP mod,D3 ag,IL-1B inflam inh,D3 antag,DT40 TDP1 CPT
Cc1cnc(CNc2ccnc(-c3ccccc3C)n2)cn1,-5.6%,nt,nt,nt,nt,10.1%
CCOC(=O)C1CCN(Cc2cc(=O)n3c(-c4ccccc4)csc3n2)CC1,-2.0%,nt,1.3,4.4,0.4,12.8%
CCCCC[C@H](C)N1C[C@H](COCc2ccccc2)Oc2cc(N3CC[C@@H](O)C3)ccc2S1(=O)=O,?,-15.7%,2.4,-11.5,19.5,?
O=S(=O)(c1ccc(Cl)cc1)c1nnn2c1nc(NC1CCCCC1)c1sccc12,?,?,5.6,nt,nt,?
COc1ccc(CNc2nc(-c3ccc(N(C)C)cc3)nc3ccccc23)c(OC)c1,4.11µM*,nt,nt,nt,nt,4.11µM*
COC(=O)c1sc2ncccc2c1OCc1ccc(Cl)cc1,-17.2%,35.5µM*,-1.0,-22.7,1.8,-12.7%
COc1cccc(-c2cc(C(=O)Nc3ccccc3)c3ccccc3n2)c1,6.51µM*,nt,18.6,21.5,31.8,?
COc1ccc(CC(=O)Nc2cc(-c3cn4cccnc4n3)ccc2OC)cc1,?,5.0%,11.2,nt,nt,?
O=C1CSc2ccc(S(=O)(=O)NCc3ccc(Cl)cc3)cc2N1,-8.5%,-0.2%,-2.0,52.2,-10.4,-22.2%
CCOC(=O)CC(C)(C)/C(C)=N/Nc1ccc([N+](=O)[O-])cc1[N+](=O)[O-],14.6µM*,nt,2.3,10.1,-2.8,?
CCN(CC)C(C(=O)Nc1ccc(C(C)C)cc1)c1ccc2c(c1)OCO2 (stereo not drawn),?,1.1%,0.6,-4.2,-54.1*,?
ClC1(Cl)CC1CSc1nnc(-c2ccncc2)o1 (stereo not drawn),?,-7.0%,16.2,-13.5,22.8,-24.9%
Fc1ccc2c(c1)-c1nc(-c3ccccc3)cc(-c3ccccc3)c1CO2,-26.9%,?,-4.2,nt,nt,?
Cc1c(N2C(=O)/C(=C\c3ccccc3O)SC2=S)c(=O)n(-c2ccccc2)n1C,?,2.9%,-13.9,?,-3.6,7.31µM*

# High-throughput results: PubChem, National Center for Advancing Translational Sciences (NCATS)
